# M1 ag: agonists of human M1 muscarinic receptor; hit rate 0.33% among 360,000; AID 588814; CHO-K1 hM1, Fluo-8 calcium fluorescence, agonist mode; 0% DMSO, 100% acetylcholine EC100; activation, % at 3 µM;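 active = activation above the run's mean compound activation plus 3 SD, cut at about 16% in these data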;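 also: peak over basal fluorescence ratio within a 140 s kinetic read after compound addition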
# Target sequence (P11229 whole entry, looked up): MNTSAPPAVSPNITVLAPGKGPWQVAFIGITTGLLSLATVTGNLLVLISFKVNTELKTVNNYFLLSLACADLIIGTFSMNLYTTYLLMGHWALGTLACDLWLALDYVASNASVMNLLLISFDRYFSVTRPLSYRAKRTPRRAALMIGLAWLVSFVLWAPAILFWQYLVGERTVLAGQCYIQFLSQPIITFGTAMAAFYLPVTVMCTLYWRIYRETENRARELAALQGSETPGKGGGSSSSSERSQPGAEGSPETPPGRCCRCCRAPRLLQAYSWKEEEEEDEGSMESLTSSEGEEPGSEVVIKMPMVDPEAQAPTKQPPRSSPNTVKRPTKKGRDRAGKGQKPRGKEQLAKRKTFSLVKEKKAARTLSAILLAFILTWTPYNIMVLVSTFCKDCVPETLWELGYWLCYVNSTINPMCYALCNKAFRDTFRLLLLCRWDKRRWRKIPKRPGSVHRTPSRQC
# M1 ag parental: nonselective activator or artifact in parental CHO-K1 cells. Fluo-8 calcium fluorescence; scaled to maximal ATP response, vehicle zero. hit rate 0.48% among 360,000. activation, % at 3 µM. AID 602248; in the data active = activation above about 15%;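 also: untransfected CHO-K1 host cells lacking M1 receptor as counterscreen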
# CHRM1 PAM: positive allosteric modulators of human M1 muscarinic receptor | hit rate 0.088% among 360,000 | AID 588819 | CHO-K1 hM1, Fluo-8 calcium fluorescence, ACh EC20; 0% = ACh EC20, 100% = maximal ACh | activation, % at 3 µM; in the data active = activation above about 19%, passing the limit was not always enough
# CHO-K1 Ca antag: M1 antagonist counterscreen hit in parental CHO-K1 cells; ATP-induced calcium, Fluo-8 fluorescence; inhibition, % at 3 µM; hit rate 0.6% among 360,000;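 active = inhibition above a per-plate cutoff, the plate's mean sample inhibition plus 3 SD, cut at about 24% in these data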;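 also: 0% = DMSO plus EC80 ATP and 100% = DMSO alone without ATP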
# CHO-K1 Ca PAM: nonselective activator or artifact in parental CHO-K1 calcium assay; ATP EC20, Fluo-8 calcium fluorescence; 0% at ATP EC20, 100% at ATP max; activation, % at 3 µM; hit rate 0.02% among 360,000;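 active = activation above the run cutoff, the mean activation of all test compounds plus 3 SD, cut at about 40% in these data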;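 also: peak over basal fluorescence ratio in a 140 s read after ATP addition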
# M1 antag: antagonists of human M1 muscarinic receptor; hit rate 1.3% among 360,000; P11229; CHO-K1 hM1, Fluo-8 calcium fluorescence, ACh EC80 antagonist; inhibition, % at 3 µM;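 active = percent inhibition above its own plate's cutoff, namely the mean of that plate's compound wells plus 3 SD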;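 also: peak over basal fluorescence ratio during 140 s after agonist addition; 0% = ACh EC80 plus DMSO and 100% = DMSO alone without agonist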
# Starred values were filed as active, the others as inactive; x = no result given; ! = not active in a repeat. Shown are actives, neighbours in structure and some others; about 2.3% of the full set was active somewhere.
SMILES,M1 ag,M1 ag parental,CHRM1 PAM,CHO-K1 Ca antag,CHO-K1 Ca PAM,M1 antag
O=C(CN1C(=O)c2cccnc2Oc2ccc(Cl)cc21)NCCCc1ccccc1,2,9,-9,2,15,30*
CCCCCCCN1CCN=C1N(C)C,-12,0,-1,-7,18,0
COc1cccc(C2SCC(=O)N2c2ccc(C)cc2)c1OC (centres undefined),-11,0,-27,-8,16,58*
C#Cc1ccc([C@@H]2C=C(C(=O)Nc3ccccc3)O[C@H](OCC)[C@H]2CCCO)cc1,-3,0,0,-15,1,0
Cc1ccc(CNC(=O)[C@H](Cc2ccccc2)NC(=O)C2CCNCC2)cc1,-2,1,9,31*,17,-15
Cc1ccc(CN2CCC(c3cc(-c4cccs4)n[nH]3)CC2)cc1,-15,2,-37,0,14,31*
CCOC(=O)C1CCCN(CCC(=O)Nc2cccc(Cl)c2C)C1 (centres undefined),22*,1,-16,-6,5,24
COc1cc(NC(=O)c2ccccc2)c(OC)cc1NC(=O)Cc1ccc(C)cc1,-6,1,4,-6,-10,-7
CCN(CC)CCC/C(=N\O)C(O)(c1ccccc1)c1ccccc1,-5,1,-22,-14,11,95*
Cc1ccccc1-c1cccc([C@@H]2C[C@H]3[C@H](CON3C)CN2Cc2cc(Cl)cc(Cl)c2)c1,-3,0,8,6,-6,-13
Cc1ccccc1N(C(=O)c1snc(C(N)=O)c1N)C(C(=O)NCc1ccccc1)c1ccc(O)cc1 (centres undefined),2,8,-1,8,-9,10
CCN(CC(=O)Nc1ccc(S(=O)(=O)N2CCOCC2)cc1)Cc1ccccc1,-7,0,1,7,-3,-7
O=C(NC1CCCc2c1cnn2-c1cc(F)cc(F)c1)c1ccncc1 (centres undefined),-4,2,6,-8,-8,-10
COc1ccc(OC)c(/C=N/NC(=O)CCN2CCN(C(c3ccccc3)c3ccccc3)CC2)c1,-11,0,-26,1,15,48*
CCN1CCN(c2ncnc3sc(C)c(-c4ccccc4)c23)CC1,-11,2,-16,-13,-22,29*
CCNC(=O)COC(=O)c1cc(-c2ccc(OC)cc2)nc2ccccc12,-3,0,-9,24,-16,14*
Cc1ccc(NC(=O)Nc2ccc3c(c2)N(C)C(=O)CS3)cc1C,0,13,-23,35*,-6,32*
Cc1cc(Br)ccc1NC(=O)C1CCN(C(=O)c2ccco2)CC1,3,0,13,-8,-5,1
CC(C)(C)c1cc(NC(=O)Nc2ccc(Br)cc2Cl)no1,-6,0,-16,-15,9,28*
COc1ccc(C(=O)/C=C/c2ccccc2)c(OC)c1,-3,0,2,-2,13,-4
C=CCn1c(C(O)c2ccccc2)nc2ccccc21 (centres undefined),-3,0,6,-10,19,-14
O=C(NCC1COc2ccccc2O1)c1cccc(S(=O)(=O)NCc2ccccc2)c1 (centres undefined),1,2,3,-9,-1,-4
Cc1cc(-n2cccn2)ccc1CN1CCN(CC(C)C)C(CCO)C1 (centres undefined),-7,1,-24,-17,16,48*
CCCN(CC1CC1)C(=S)NC(=O)c1cc(Br)ccc1Cl,-3,0,11,1,8,-12
COC(C(=O)Nc1ccc(S(=O)(=O)Nc2ccc(F)cc2)cc1)c1ccccc1 (centres undefined),18*,10,7,-1,37,3
SMILES,M1 ag,M1 ag parental,CHRM1 PAM,CHO-K1 Ca antag,CHO-K1 Ca PAM,M1 antag
CC1=C(C)CC(C(=O)NCc2c(F)cccc2Cl)C(C(=O)O)C1 (centres undefined),-5,2,4,-17,17,0
Cc1nn(C(C)C)c(C)c1CN1CCCC(C(=O)c2cccc(OC(C)C)c2)C1 (centres undefined),-10,1,-29,11,-5,37*
CSc1ncc(Cl)c(C(=O)Nc2ccccc2Br)n1,-4,4,1,6,-5,1
COc1ccc(OCC(=O)Nc2cccc(S(=O)(=O)N(C)c3ccccc3)c2)c([N+](=O)[O-])c1,-2,0,-6,-10,-11,19
CN(Cc1ccccc1)S(=O)(=O)c1ccc(NS(=O)(=O)Cc2ccccc2)cc1,-4,2,-15,22,-9,30*
Cc1ccc(S(=O)(=O)CCC(=O)NCCN2C(=O)S/C(=C/c3ccc(F)cc3)C2=O)cc1,-3,6,-4,26*,-12,3
N#Cc1ccccc1OCC(=O)Nc1cc(S(=O)(=O)N2CCCCC2)ccc1N1CCOCC1,-2,1,7,-8,-10,0
COc1cc(C2CC(=O)C3=C(C2)Nc2ncnn2C3c2cccs2)cc(OC)c1OC (centres undefined),1,0,21,-10,14,-14
NS(=O)(=O)c1ccc(NC(=O)COC(=O)c2ccc(S(=O)(=O)N3CCOCC3)cc2)cc1,-6,0,-3,-8,-13,2
CC(=O)OC[C@@H]1CN(Cc2ccccc2)C[C@H](n2cnc3c(NCc4ccc(F)cc4)ncnc32)O1,-1,5,10,-8,10,-16
O=C(CSc1nc(-c2ccco2)cc(C(F)(F)F)n1)NC1CCCC1,3,2,-2,24*,5,-3
COc1cccc(CN(C)C(=O)C(Cc2ccccc2)NC(=O)c2ccccc2)c1OC (centres undefined),-2,5,-12,13,-17,29*
COC(=O)c1cc(OC(=O)CCc2ccc(OC)c(OC)c2)cc(C(=O)OC)c1,-5,2,8,-10,10,-12
c1ccc(-c2ccc3ncccc3n2)cc1,2,0,4,-3,-9,-12
COc1cc(C(=O)NCCOc2cc(C)ccc2C(C)C)cc(OC)c1OC,8,16*,-9,23,-3,15
O=C(c1ccc(COc2ccc3ccccc3c2)o1)N1N=C(C(F)F)CC1(O)C(F)F (centres undefined),-5,6,-21,21,-11,56*
COC(=O)C1=C(C)N(Cc2ccco2)C(=O)/C1=C\c1ccc([N+](=O)[O-])cc1,4,17*,-3,8,19,20
O=C(O)C12CC3CC(C1)CC(n1ncc(N4CCN(c5ccccc5)CC4)c(Cl)c1=O)(C3)C2,-5,0,-9,18,-9,13
CC(C)CCOc1ccc(C(=O)N2CCCC2C(=O)O)cc1 (centres undefined),1,0,13,2,11,0
CC(C)CC1Nc2ncnc(N3CCN(c4ccccn4)CC3)c2N(Cc2ccccc2)C1=O (centres undefined),-12,0,-30,-13,-7,38*!
O=S(=O)(c1cccc(Cn2nnc(-c3ccccc3)n2)c1)N1CCOCC1,2,16*,-11,-5,-1,14

# Screening results (PubChem)
